Measured values as given in PubChem BioAssay (NCATS).
Results filed as inconclusive are left out. Active and inactive are the calls of the source. The call rests on the fitted dose curve; in most records, active means well fitted curve in the direction sought with a large enough effect; inconclusive means small, poorly fitted or top-dose-only effect, or another doubt; inactive means no such curve, though single readings can be large; an effect the other way counts as inactive or inconclusive. Square brackets hold non-standard residues; d marks the D form. Peptide text beside a SMILES is read from it. dPhe(4-Cl) = N[C@H](Cc1ccc(Cl)cc1)C(=O)O; d2Nal = N[C@H](Cc1ccc2ccccc2c1)C(=O)O; dCit = NC(=O)NCCC[C@@H](N)C(=O)O; d3Pal = N[C@H](Cc1cccnc1)C(=O)O

Key:
[1] = molecular target: Cellular tumor antigen p53 (Homo sapiens) (UniProt P04637); assay: Primary qHTS for small molecule compounds that upregulate eGFP-tagged delta133p53alpha (in N-terminal) cells. (AID 2060322); conditions: NCI-H358 eGFP-delta133p53alpha fluorescence, 24 h; activation: stronger effect = higher value;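 further: series mostly up to about 56 µM; 0% = DMSO vehicle and 100% = reference activator; nearly all actives have a fitted effect of over 75% in size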
Method in brief: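 NCI-H358 cells pre-induced 24 h with 10 ng/ml doxycycline to express N-terminal eGFP-delta133p53alpha, then dosed 24 h at 37C without doxycycline; fixed, Hoechst-stained, GFP intensity by laser scanning cytometry, normalized to DMSO (0%) and 57.5 uM 5-azacytidine (100%).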

[2] = molecular target: Aldehyde dehydrogenase, mitochondrial (Homo sapiens) (UniProt P05091); assay: qHTS for Inhibitors of the Aldehyde Dehydrogenase Family (ALDH2) Primary screen (AID 2061308);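 further: plate controls were vehicle for no effect and reference inhibitor for full effect; nearly all actives have a fitted effect of over 55% in size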
[3] = molecular target: Retinaldehyde dehydrogenase 3 (Homo sapiens) (UniProt P47895); assay: qHTS for Inhibitors of the Aldehyde Dehydrogenase Family (ALDH1A3) Primary screen (AID 2061315);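 further: plate controls were DMSO vehicle for no effect and reference inhibitor for full effect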

Cellular tumor antigen p53 (Homo sapiens), sequence (P04637 whole entry, looked up): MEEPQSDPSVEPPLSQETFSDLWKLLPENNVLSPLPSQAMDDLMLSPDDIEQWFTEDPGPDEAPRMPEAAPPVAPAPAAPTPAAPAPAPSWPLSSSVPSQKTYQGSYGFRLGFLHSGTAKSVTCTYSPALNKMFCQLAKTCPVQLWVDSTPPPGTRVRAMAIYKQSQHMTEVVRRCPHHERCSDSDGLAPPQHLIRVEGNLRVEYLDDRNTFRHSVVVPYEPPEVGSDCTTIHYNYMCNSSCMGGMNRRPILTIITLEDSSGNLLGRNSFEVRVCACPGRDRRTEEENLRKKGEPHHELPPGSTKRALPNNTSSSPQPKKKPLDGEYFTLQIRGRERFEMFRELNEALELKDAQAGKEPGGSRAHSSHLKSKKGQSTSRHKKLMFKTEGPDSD

CC(=O)O[C@@H]1[C@H](O[C@@H]2OC[C@](O)(CO)[C@H]2O)[C@@H](O[C@@H]2O[C@@H](C)[C@H](O)[C@@H](O)[C@H]2O)[C@H](OC(=O)[C@]23CCC(C)(C)C[C@H]2C2=CCC4[C@@]5(C)C[C@H](O)[C@H](O[C@@H]6O[C@H](C(=O)O)[C@@H](O)[C@H](O)[C@H]6O)[C@@](C)(C(=O)O)C5CC[C@@]4(C)[C@]2(C)CC3)O[C@@H]1C (some centres undefined)
inactive: activation [1] 18.3% | Potency [2] | Potency [3]

Cc1ccc(Cc2c(C)nc3nc(SCC(=O)NCCN4CCNCC4)nn3c2C)cc1
inactive: activation [1] -9.67% | Potency [2] | Potency [3]

CC1(C)SC2C(NC(=O)[C@H](NC(=O)N3CCNC3=O)c3ccccc3)C(=O)N2C1C(=O)O (some centres undefined)
inactive: activation [1] 17% | Potency [2] | Potency [3]

C=C1C[C@]23C[C@H]1CC[C@H]2[C@@]1(C)CCC[C@@]2(C)C(=O)O[C@@H]([C@@H]3O)[C@@H]12
inactive: activation [1] 12.2% | Potency [2] | Potency [3]

C=C(CC/C=C(\C)C(=O)O)C1(O)CC=C(C)CC1 (centres undefined)
inactive: activation [1] -21.4% | Potency [2] | Potency [3]

CCCN(CCc1ccsc1)C1CCc2c(O)cccc2C1 (centres undefined)
inactive: activation [1] 2.68% | Potency [2] | Potency [3]

C[C@H]1CC[C@@]2(OC1)O[C@H]1CC3C4CC[C@H]5C[C@@H](O)[C@H](O)C[C@]5(C)C4=CC(=O)[C@]3(C)[C@H]1[C@@H]2C (some centres undefined)
inactive: activation [1] 14.3% | Potency [2] | Potency [3]

COc1cc(C2OCC3(O)C(c4ccc(O[C@@H]5O[C@H](CO)[C@@H](O)[C@H](O)[C@H]5O)c(OC)c4)OCC23O)ccc1O (some centres undefined)
inactive: activation [1] -6.11% | Potency [2] | Potency [3]

CC1CCC2C(C)(C)C(O)C(O)CC2(C)C12Cc1c(O)cc(CO)c(C=O)c1O2 (centres undefined)
inactive: activation [1] 0.763% | Potency [2] | Potency [3]

COCC1OC(OC(C)(C)C2CCC3(C)C=C(C4CCC5C4(C)CC(O)C4OC(C(C)(C)O)CCC45C)CCC3O2)C(NC(C)=O)C(O)C1O (centres undefined)
inactive: activation [1] 5.34% | Potency [2] | Potency [3]

CO[C@@H]1CC[C@H](OC[C@]2(COC(=O)c3ccc(C)[nH]3)[C@H](OC(C)=O)CC[C@@]3(C)[C@@H]4CC=C(C)[C@@H](C5=C(O)C(=O)OC5O)[C@]4(C)CC[C@@H]32)O[C@H]1C (some centres undefined)
inactive: activation [1] 0% | Potency [2] | Potency [3]

CC1(C)C2CC=C(COC3OC(COC4OCC(O)(CO)C4O)C(O)C(O)C3O)C1C2 (centres undefined)
inactive: activation [1] 18.3% | Potency [2] | Potency [3]

CC(=O)OCC1OC(OC2COC(OC3COC(OC4C(OC5C(CO)OC(OC6CCC7(C)C(CCC8(C)C7CC=C7C9CC(C)(C)CCC9(C(=O)OC9OC(CO)C(O)C(O)C9OC9OCC(OC%10OCC(O)(CO)C%10O)C(O)C9O)C(O)CC78C)C6(C)C)C(O)C5O)OCC(O)C4O)C(O)C3O)C(O)C2O)C(OC(=O)/C=C/c2ccccc2)C(O)C1OC(C)=O (centres undefined)
inactive: activation [1] 11.5% | activity change, negative = inhibition [2] 6.5% [at 11.2 µM] | activity change, negative = inhibition [3] -8.22% [at 11.2 µM]

CC(=O)OC1C(O)CC(O[C@@H]2O[C@H](CO)[C@@H](O)[C@H](O)[C@H]2O)C2CCC3C(=O)OC(c4ccoc4)CC3(C)C21 (some centres undefined)
inactive: activation [1] 3.05% | Potency [2] | Potency [3]

O=C1OC(c2ccc(O)cc2)C(O)=C1Cc1ccccc1 (centres undefined)
inactive: activation [1] -3.82% | Potency [2] | Potency [3]

OCC(CO[C@@H]1O[C@H](CO)[C@@H](O)[C@H](O)[C@H]1O)c1ccc2c(c1)OCO2 (some centres undefined)
inactive: activation [1] 24.1% | Potency [2] | Potency [3]

N#Cc1ccc(-c2ccc(S(=O)(=O)Nc3cccc(N)n3)cc2)cc1
inactive: activation [1] 2.86% | Potency [2] | Potency [3]

CC(C)(O)C1CCC2(C)CCCC(C)(O)C2C1 (centres undefined)
inactive: activation [1] 2.68% | Potency [2] | Potency [3]

CC1(C=O)CCCC2(C)C1CCC13CC(CO)C(CCC12)C3 (centres undefined)
inactive: activation [1] -9.92% | Potency [2] | Potency [3]

COc1cc(O)cc(C)c1C(=O)O[C@H]1[C@@H](O)[C@@H](n2ccc(=O)[nH]c2=O)O[C@@H]1CO
inactive: activation [1] -9.16% | Potency [2] | Potency [3]

CC(C)C(C)C(O)C1CC23CC(=O)C4(O)C(=C2CCC3C1C)C=CC1(O)CC(O)CCC14C (centres undefined)
inactive: activation [1] 15.3% | Potency [2] | Potency [3]

CC(=O)N1c2ccccc2C2(O)CC3C(=O)NC(CC(C)C)C(=O)N3C12 (centres undefined)
inactive: activation [1] -32.8% | Potency [2] | Potency [3]

CC(=O)N[C@H](Cc1ccc2ccccc2c1)C(=O)N[C@H](Cc1ccc(Cl)cc1)C(=O)N[C@H](Cc1cccnc1)C(=O)N[C@@H](CO)C(=O)N[C@@H](Cc1ccc(O)cc1)C(=O)N[C@H](CCCNC(N)=O)C(=O)N[C@@H](CC(C)C)C(=O)N[C@@H](CCCN=C(N)N)C(=O)N1CCC[C@H]1C(=O)N[C@H](C)C(N)=O (Ac-[d2Nal][dPhe(4-Cl)][d3Pal]SY[dCit]LRP[dA]-NH2)
inactive: activation [1] 13% | Potency [2] | Potency [3]
